# PubChem BioAssay (Tox21)
# Records with an inconclusive call do not appear. A call without a number means that no potency is given here. Active and inactive are the calls of the source. Unless noted, calls follow the shape of the dose curve; as a rule, active = well fitted curve in the direction sought with a large enough effect in the repeat runs; inconclusive = weak or mixed curves; inactive = no such curve, though single readings can be large; an effect the other way counts as inactive or inconclusive.
# Columns and labels:
# [1] = A CellTox Green Cytotoxicity Assay to monitor cytotoxicity in HepG2 cells - 8 hour (AID 1224890); also: nearly all actives have a fitted effect of over 45% in size
# How it was run: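 Measurements at 0, 8, 16, 24, 32 and 40 h of treatment captured CellTox Green fluorescence in HepG2 cells that had been co-plated with reagent and preincubated 5 h at 37 C/5% CO2.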
# [2] = qHTS assay to identify small molecule antagonists of the estrogen receptor alpha (ER-alpha) signaling pathway using the BG1 cell line in the presence of 0.1 nM 17-beta-estradiol - cell viability counter screen (AID 1259241); also: nearly all actives have a fitted effect of over 40% in size
# How it was run: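 Viability in VM7Luc4E2 cells after 22 hr compound exposure under 0.1 nM 17beta-estradiol stimulation, by CellTiter-Fluor.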
# [3] = qHTS assay to identify small molecule antagonists of the androgen receptor (AR) signaling pathway using the MDA cell line in the presence of 0.5 nM R1881 - cell viability counter screen (AID 1259242); also: nearly all actives have a fitted effect of over 45% in size
# How it was run: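 Concentration-response screen of compounds for toxicity in MDA-kb2 reporter cells: 16 hr at 37C with 0.5 nM R1881, endpoint live-cell protease fluorescence measured in the reporter wells.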
# [4] = target: Androgen receptor (Homo sapiens) (UniProt P10275); test: qHTS assay to identify small molecule antagonists of the androgen receptor (AR) signaling pathway using the MDA cell line in the presence of 0.5 nM R1881 (AID 1259243); also: nearly all actives have a fitted effect of over 50% in size
# How it was run: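 With R1881 held at 0.5 nM (final), compound effects on MMTV-luciferase expression in MDA-kb2 cells were scored by luminescence after a 16 hr, 37C incubation.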
# [5] = target: Estrogen receptor (Homo sapiens) (UniProt P03372); test: qHTS assay to identify small molecule antagonists of the estrogen receptor alpha (ER-alpha) signaling pathway using the BG1 cell line in the presence of 0.1 nM 17-beta-estradiol (AID 1259244); also: nearly all actives have a fitted effect of over 50% in size
# How it was run: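 Compounds were tested against 0.1 nM (final) 17beta-estradiol in VM7Luc4E2 cells, which express full-length ER-alpha and an ERE-luciferase reporter; luminescence was recorded following 22 h exposure.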
# [6] = qHTS assay to identify small molecule HDAC inhibitors (AID 1259364); also: potency is read from the fitted curve at half-maximal effect;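 also: wild-type HCT-116 cells with endogenous class I/II HDAC activity; nearly all actives have a fitted effect of over 45% in size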
# How it was run: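 Screening used wild-type human colon HCT-116 cells incubated overnight, dosed with compounds for 2 hours, and assayed with a homogeneous luminogenic HDAC I/II reagent for 30 minutes at room temperature.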
# [7] = qHTS assay to identify small molecule HDAC inhibitors - cell viability counter screen (AID 1259365); also: series mostly up to about 92 µM; nearly all actives have a fitted effect of over 50% in size
# How it was run: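 Cytotoxicity was gauged in wild-type HCT-116 cells after a brief 2hr treatment with DMSO-dissolved compounds at 37C and 5% CO2, using CellTiter-Glo luminescence developed for 30min at room temperature.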
# [8] = qHTS assay to identify small molecule agonists of the sonic hedgehog signaling (Shh) pathway - cell viability counter screen (AID 1259366); also: nearly all actives have a fitted effect of over 50% in size
# How it was run: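 Stable Gli1-Luc NIH/3T3 clone, 2,000 cells/well. Compound exposure 24hr at 37C. Read-out: CellTiter-Fluor fluorescence.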
# [9] = qHTS assay to identify small molecule antagonists of the sonic hedgehog signaling (Shh) pathway - cell viability counter screen (AID 1259367); also: nearly all actives have a fitted effect of over 55% in size
# How it was run: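 CellTiter-Fluor signal in conditioned medium-stimulated 3T3 Gli1-Luc cells, 23 hr compound exposure, 37C.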
# [10] = qHTS assay to identify small molecule agonists of the sonic hedgehog signaling (Shh) pathway (AID 1259368; calls by dose curve;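 also: NIH/3T3-derived 3T3Gli1-Luc cells carrying a stable Gli1-driven firefly luciferase reporter; series mostly up to about 92 µM; nearly all actives have a fitted effect of over 15% in size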)
# How it was run: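 Hedgehog pathway agonism scored by increased firefly luciferase luminescence in 3T3Gli1-Luc cells treated 24 hr at 37 C; detection used a 30 min room-temperature reagent incubation.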
# [11] = qHTS assay to identify small molecule antagonists of the sonic hedgehog signaling (Shh) pathway (AID 1259369; calls by dose curve; also: nearly all actives have a fitted effect of over 45% in size)
# How it was run: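 NIH/3T3 stable Gli1-Luc clone, 2,000 cells/well, 4hr settle; cpd + conditioned medium 24hr; Luc reagent 30min RT; luminescence.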
# [12] = target: Estrogen receptor beta (Homo sapiens) (UniProt Q92731); test: qHTS assay to identify small molecule agonists of the estrogen receptor beta (ER-beta) signaling pathway (AID 1259377; active = well fitted activation curve with a large enough effect in the signal ratio in the repeat runs, not every such curve was filed as active; the % refers to the signal ratio)
# How it was run: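 Measured by fluorescence intensity from a B/G FRET beta-lactamase substrate (2 h, room temperature) in ER-beta-UAS-bla HEK293T cells treated with DMSO-dissolved compounds for 16 hr at 37C and 5% CO2.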
# [13] = target: Estrogen receptor beta (Homo sapiens) (UniProt Q92731); test: qHTS assay to identify small molecule antagonists of the estrogen receptor beta (ER-beta) signaling pathway (AID 1259378; active = well fitted inhibition curve with a large enough effect in the signal ratio in the repeat runs, not every such curve was filed as active; the % refers to the signal ratio)
# How it was run: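 Antagonist mode: compounds added to beta-lactamase reporter HEK293T ER-beta-UAS cells stimulated with E2 (1nM final), 16 hr at 37C. LiveBLAzer B/G FRET substrate, 2 hours room temperature, fluorescence read-out.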
# [14] = qHTS assay to identify small molecule agonists of the estrogen receptor beta (ER-beta) signaling pathway - cell viability counter screen (AID 1259380); also: nearly all actives have a fitted effect of over 30% in size; also: potency is read from the fitted curve at half-maximal effect
# How it was run: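 Measured: luminescence from CellTiter-Glo after 30 min at room temperature, added to wells already read for the LiveBLAzer FRET reporter (2 hr substrate); ER-beta-UAS-bla HEK293T cells had 16 hr compound treatment at 37C, 5% CO2.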
# [15] = target: Androgen receptor (Homo sapiens) (UniProt P10275); test: qHTS assay to identify small molecule agonists of the androgen receptor (AR) signaling pathway in the presence of an antagonist (AID 1259381; calls by dose curve; also: nearly all actives have a fitted effect of over 15% in size)
# How it was run: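 Luminescent ONE-Glo read, 30min at room temperature, follows 16hr compound exposure (15 concentrations) of MDA-kb2 cells at 37C, 0% CO2, with nilutamide added at 3.0uM final.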
# [16] = qHTS assay to identify small molecule antagonists of the estrogen receptor beta (ER-beta) signaling pathway - cell viability counter screen (AID 1259382);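 also: HEK293T cells carrying ER-beta-UAS-bla reporter stimulated with estradiol; series mostly up to about 92 µM; nearly all actives have a fitted effect of over 55% in size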
# How it was run: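 Readout: luminescence, CellTiter-Glo, same wells as bla assay. System: ER-beta-UAS-bla GripTite HEK293T, 2% charcoal-stripped FBS. Exposure: compounds plus 1nM 17-beta-estradiol, 16 hr, 37C.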
# [17] = target: Estrogen receptor (Homo sapiens) (UniProt P03372); test: qHTS assay to identify small molecule agonists of the estrogen receptor alpha (ER-alpha) signaling pathway in the presence of an antagonist (AID 1259383; calls by dose curve; also: top concentration of the series differs between compounds; nearly all actives have a fitted effect of over 15% in size)
# How it was run: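 Quantitative HTS confirmation: compounds titrated at 15 concentrations onto estrogen-deprived VM7Luc4E2 cells carrying a four-ERE luciferase construct, with ICI-182,780 present at 10.0nM final. Signal is luminescence after 22hr exposure.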
# [18] = qHTS assay to identify small molecule agonists or antagonists of the thyroid stimulating hormone receptor (TSHR) signaling pathway - wild type cell line counter screen (AID 1259384; calls by dose curve)
# How it was run: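 Counter screen in untransfected Hek293: compounds (15-point titration, triplicate) plus phosphodiesterase inhibitor Ro20-1724 added after 18 h plating; 30 min RT. Intracellular cAMP via competitive d2/cryptate immunoassay, 1 h incubation.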
# [19] = qHTS assay to identify small molecule agonists of the androgen receptor (AR) signaling pathway in the presence of an antagonist - cell viability counter screen (AID 1259379);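 also: MDA-kb2 human breast cancer cells carrying an MMTV luciferase reporter; series mostly up to about 92 µM; nearly all actives have a fitted effect of over 25% in size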
# How it was run: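 MDA-kb2 viability measured by CellTiter-Fluor fluorescence in the same wells as the luciferase signal; nilutamide 3.0uM final; 15-point compound titration; 16 hr at 37C.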
# [20] = qHTS assay to identify small molecule phospholipidosis (PLD) inducers (AID 1259344; active = well fitted curve in the direction sought with a large enough effect; an effect the other way counts as inactive or inconclusive)
# How it was run: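 Accumulated phospholipid, stained red by LipidTOX during 24 h compound treatment of HepG2 cells at 37 C, is quantified from images as pit number and intensity, normalised per cell using Hoechst-stained nuclei.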
# Estrogen receptor (Homo sapiens), sequence (P03372 whole entry, looked up): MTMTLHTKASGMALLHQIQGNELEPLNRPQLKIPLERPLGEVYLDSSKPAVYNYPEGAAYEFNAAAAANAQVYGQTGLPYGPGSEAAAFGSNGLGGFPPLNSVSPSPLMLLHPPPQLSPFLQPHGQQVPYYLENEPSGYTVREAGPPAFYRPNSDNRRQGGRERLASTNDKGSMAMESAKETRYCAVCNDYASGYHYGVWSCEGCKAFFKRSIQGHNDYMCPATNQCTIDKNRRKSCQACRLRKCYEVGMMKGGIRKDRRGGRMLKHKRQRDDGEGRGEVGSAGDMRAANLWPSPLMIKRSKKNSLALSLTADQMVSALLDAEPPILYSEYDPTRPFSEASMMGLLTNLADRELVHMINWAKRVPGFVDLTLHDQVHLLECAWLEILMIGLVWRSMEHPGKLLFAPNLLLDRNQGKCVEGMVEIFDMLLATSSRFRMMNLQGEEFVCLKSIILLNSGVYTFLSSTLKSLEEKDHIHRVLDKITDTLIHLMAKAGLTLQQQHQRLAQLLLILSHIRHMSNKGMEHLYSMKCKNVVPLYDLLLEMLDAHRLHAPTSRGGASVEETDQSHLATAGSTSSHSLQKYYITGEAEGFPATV
# Estrogen receptor beta (Homo sapiens), sequence (Q92731 whole entry, looked up): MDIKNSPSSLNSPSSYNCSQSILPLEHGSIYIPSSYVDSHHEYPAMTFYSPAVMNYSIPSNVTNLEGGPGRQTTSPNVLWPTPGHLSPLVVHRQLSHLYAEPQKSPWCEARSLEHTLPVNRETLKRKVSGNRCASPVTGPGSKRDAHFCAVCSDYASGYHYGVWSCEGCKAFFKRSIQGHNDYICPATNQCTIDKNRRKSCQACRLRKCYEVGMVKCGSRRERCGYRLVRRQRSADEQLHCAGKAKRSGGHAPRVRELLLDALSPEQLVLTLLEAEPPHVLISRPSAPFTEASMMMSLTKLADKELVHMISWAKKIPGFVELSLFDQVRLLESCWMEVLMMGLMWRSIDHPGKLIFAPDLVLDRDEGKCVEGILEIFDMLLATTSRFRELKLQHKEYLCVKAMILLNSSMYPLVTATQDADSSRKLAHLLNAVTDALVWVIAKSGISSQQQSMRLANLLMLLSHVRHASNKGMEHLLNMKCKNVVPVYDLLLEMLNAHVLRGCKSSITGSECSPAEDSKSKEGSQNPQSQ
# Androgen receptor (Homo sapiens), sequence (P10275 whole entry, looked up): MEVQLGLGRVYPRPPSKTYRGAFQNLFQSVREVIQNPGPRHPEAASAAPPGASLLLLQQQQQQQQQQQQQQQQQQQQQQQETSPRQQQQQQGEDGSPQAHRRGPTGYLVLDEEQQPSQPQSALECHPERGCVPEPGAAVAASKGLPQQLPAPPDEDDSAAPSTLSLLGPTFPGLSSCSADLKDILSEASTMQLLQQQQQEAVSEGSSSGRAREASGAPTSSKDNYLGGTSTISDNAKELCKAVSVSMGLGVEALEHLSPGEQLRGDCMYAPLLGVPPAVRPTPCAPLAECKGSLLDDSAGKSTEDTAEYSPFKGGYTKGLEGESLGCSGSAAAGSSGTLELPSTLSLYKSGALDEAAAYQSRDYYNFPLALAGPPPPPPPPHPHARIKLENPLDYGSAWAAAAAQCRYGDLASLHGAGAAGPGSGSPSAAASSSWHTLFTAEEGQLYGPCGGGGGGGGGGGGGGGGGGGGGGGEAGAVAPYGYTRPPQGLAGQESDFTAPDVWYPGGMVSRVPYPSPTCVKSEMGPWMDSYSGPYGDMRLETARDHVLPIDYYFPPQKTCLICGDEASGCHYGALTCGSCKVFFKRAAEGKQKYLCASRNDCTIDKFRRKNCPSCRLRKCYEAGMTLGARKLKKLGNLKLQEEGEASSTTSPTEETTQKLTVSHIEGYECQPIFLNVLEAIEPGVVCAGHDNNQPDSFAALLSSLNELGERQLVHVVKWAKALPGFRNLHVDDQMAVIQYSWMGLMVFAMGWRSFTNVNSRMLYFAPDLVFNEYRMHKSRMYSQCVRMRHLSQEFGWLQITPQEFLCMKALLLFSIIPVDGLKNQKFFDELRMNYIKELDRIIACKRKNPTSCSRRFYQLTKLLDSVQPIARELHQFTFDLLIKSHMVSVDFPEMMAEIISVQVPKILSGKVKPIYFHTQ
Compound,Potency [1],Potency [2],Potency [3],Potency [4],Potency [5],Potency [6],outcome [7],Potency [8],Potency [9],Potency [10],Potency [11],Potency [12],Potency [13],Potency [14],Potency [15],Potency [16],Potency [17],outcome [18],Potency [19],Potency [20]
COC(=O)/C=C/C(C)=C\C=C\C(C)=C\C=C\C=C(C)\C=C\C=C(C)\C=C\C(=O)O,inactive,inactive,inactive,inactive,inactive,24.3 µM (active),inactive,inactive,inactive,inactive,inactive,inactive,inactive,inactive,inactive,inactive,inactive,inactive,–,–
O=C(O)c1ccncc1,inactive,inactive,inactive,inactive,–,inactive,inactive,inactive,inactive,inactive,–,inactive,inactive,inactive,inactive,inactive,–,inactive,inactive,–
FC(F)(Cl)C(F)(Cl)Cl,inactive,inactive,inactive,inactive,–,inactive,inactive,inactive,inactive,inactive,inactive,inactive,inactive,inactive,inactive,inactive,inactive,inactive,inactive,–
O=C(c1ccco1)N1CCNCC1,inactive,inactive,inactive,inactive,–,inactive,inactive,inactive,inactive,inactive,inactive,inactive,inactive,inactive,inactive,inactive,inactive,inactive,inactive,–
CC(=O)Nc1cccc(N)c1,inactive,inactive,inactive,–,inactive,inactive,inactive,inactive,inactive,inactive,inactive,inactive,inactive,inactive,–,inactive,–,inactive,inactive,–
CC(=O)c1cccnc1,inactive,inactive,inactive,–,inactive,inactive,inactive,inactive,inactive,inactive,inactive,inactive,inactive,inactive,–,inactive,inactive,–,inactive,–
C[C@H](N)C(=O)N[C@@H](C)C(=O)NC1[C@H]2CN(c3nc4c(cc3F)c(=O)c(C(=O)O)cn4-c3ccc(F)cc3F)C[C@@H]12 (stereo not given in full),inactive,inactive,inactive,inactive,–,inactive,inactive,inactive,inactive,inactive,inactive,–,–,inactive,inactive,inactive,inactive,inactive,inactive,–
C=CCCC,inactive,inactive,inactive,–,inactive,inactive,inactive,inactive,inactive,inactive,inactive,inactive,inactive,inactive,–,inactive,–,–,inactive,–
CCOc1ccc(NC(C)=O)cc1N,inactive,inactive,inactive,inactive,inactive,inactive,inactive,inactive,–,inactive,–,inactive,inactive,inactive,inactive,inactive,inactive,inactive,inactive,–
CC1(COc2ccc(CC3SC(=O)NC3=O)cc2)CCCCC1 (stereo not given),inactive,inactive,inactive,–,inactive,inactive,–,inactive,inactive,inactive,inactive,–,–,10.6 µM (active),–,inactive,inactive,inactive,inactive,inactive
Cc1c(N=C=O)cccc1N=C=O,inactive,inactive,inactive,inactive,inactive,inactive,inactive,inactive,inactive,inactive,inactive,inactive,inactive,inactive,inactive,inactive,–,inactive,inactive,–
CCCCCCCCCCCCN1CCOCC1,inactive,inactive,inactive,–,inactive,inactive,inactive,inactive,inactive,inactive,inactive,inactive,inactive,–,–,inactive,inactive,inactive,inactive,–
CC(Cc1ccccc1)(NC(=O)CN)c1ccccc1 (stereo not given),inactive,inactive,inactive,–,inactive,inactive,inactive,inactive,inactive,inactive,–,inactive,inactive,–,–,inactive,inactive,inactive,inactive,inactive
CCCCCCOC(=O)c1ccccc1,inactive,inactive,inactive,–,inactive,inactive,inactive,inactive,inactive,inactive,inactive,inactive,inactive,27.3 µM (active),–,–,inactive,inactive,inactive,–
CCOCCn1c(N2CCCN(C)CC2)nc2ccccc21,inactive,inactive,inactive,inactive,–,inactive,inactive,inactive,inactive,inactive,–,inactive,inactive,inactive,inactive,inactive,–,–,inactive,inactive
O=C(OC1C[C@H]2CC[C@@H](C1)[N+]21CCCC1)C(O)(c1ccccc1)c1ccccc1 (stereo not given in full),inactive,inactive,inactive,inactive,–,inactive,inactive,inactive,inactive,inactive,inactive,inactive,inactive,inactive,inactive,inactive,–,inactive,inactive,inactive
